Shown are actives, neighbours in structure and some others; about 1.3% of the full set was active somewhere.
PrP UTR inh: inhibition of PrP 5' UTR reporter expression | inhibition, % (no concentration beside the values) | hit rate 0.35% among 340,000 | AID 488862 | cell-based PrP 5' UTR mRNA reporter, plate reader; in the data active = inhibition above about 52%; also: 0 = median of the neutral control wells
RecA splice inh: inhibitors of M. tuberculosis RecA intein splicing | cell-free RecA intein splicing, fluorescence | inhibition, % (test concentration not listed) | hit rate 0.75% among 290,000 | P9WHJ3; in the data active = inhibition above about 30%; inconclusive = no clear call, values can overlap the other calls;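 also: 0% = vehicle wells and 100% = reference inhibitor control wells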
Target sequence (P9WHJ3 whole entry, looked up, canonical isoform): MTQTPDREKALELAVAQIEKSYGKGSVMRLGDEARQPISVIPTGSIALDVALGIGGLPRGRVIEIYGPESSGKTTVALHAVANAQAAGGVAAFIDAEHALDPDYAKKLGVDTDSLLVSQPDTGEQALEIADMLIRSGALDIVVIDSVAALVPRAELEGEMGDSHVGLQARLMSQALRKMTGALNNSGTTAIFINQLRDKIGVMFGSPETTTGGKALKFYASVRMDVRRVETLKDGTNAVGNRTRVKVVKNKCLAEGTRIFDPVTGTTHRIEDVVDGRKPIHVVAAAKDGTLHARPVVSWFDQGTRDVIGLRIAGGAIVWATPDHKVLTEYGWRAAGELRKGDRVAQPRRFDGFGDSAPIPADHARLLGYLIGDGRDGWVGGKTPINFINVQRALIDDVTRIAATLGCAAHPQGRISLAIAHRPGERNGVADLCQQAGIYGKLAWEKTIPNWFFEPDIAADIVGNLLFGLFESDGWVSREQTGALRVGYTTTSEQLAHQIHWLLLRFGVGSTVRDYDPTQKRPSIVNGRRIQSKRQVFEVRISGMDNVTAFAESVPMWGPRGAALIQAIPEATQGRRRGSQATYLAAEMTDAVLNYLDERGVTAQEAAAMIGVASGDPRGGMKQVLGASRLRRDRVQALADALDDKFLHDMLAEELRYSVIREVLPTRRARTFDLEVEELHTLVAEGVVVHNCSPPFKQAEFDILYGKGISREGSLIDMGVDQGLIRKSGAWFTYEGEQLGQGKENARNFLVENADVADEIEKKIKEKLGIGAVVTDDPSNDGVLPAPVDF
FadD28 FP inh: inhibitors of Mycobacterium tuberculosis FadD28 bisubstrate binding. hit rate 0.22% among 360,000. FadD28 bisubstrate probe binding, fluorescence polarization. inhibition, % at 12.5 µM; in the data active = inhibition above about 8.5%, passing the limit was not always enough; inconclusive = no clear call, values can overlap the other calls
UGM FP inh: blocks M. tuberculosis UGM enzyme | inhibition, % at 10 µM | AID 504406 | purified UGM, fluorescence polarization probe displacement | P9WIQ1 | hit rate 0.06% among 320,000; in the data active = inhibition above about 10%, passing the limit was not always enough; inconclusive = no clear call, values can overlap the other calls
Rv3671c protease: inhibitors of M. tuberculosis serine protease Rv3671c | P9WHR9 | AID 2606 | inhibition, % at 5.96 µM | hit rate 0.048% among 320,000; in the data active = inhibition above about 38%;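 also: extracellular domain of Rv3671c used as enzyme; 0% = enzyme with DMSO and 100% = no enzyme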
BJeLR lethal: BJeLR cell viability loss | hit rate 0.17% among 300,000 | inhibition, % (test concentration not listed) | AID 1554 | BJeLR (HRASV12) viability, CellTiter-Glo ATP luminescence, 48 h; in the data active = inhibition above about 50%; inconclusive = no clear call, values can overlap the other calls
PrP UTR cherry: prion 5' UTR mRNA inhibition, cherry-pick retest | shares compounds with PrP UTR inh | cell-based prion protein 5' UTR reporter, plate reader | inhibition, % at 2.5 µM | hit rate 48% among 1,100 | AID 504592; in the data active = inhibition above about 54%; inconclusive = no clear call, values can overlap the other calls
An asterisk follows results filed as active; ? = inconclusive; · = not tested or not shown.

SMILES	PrP UTR inh	RecA splice inh	FadD28 FP inh	UGM FP inh	Rv3671c protease	BJeLR lethal	PrP UTR cherry
CCc1ccc(/C=C2\SC(=S)N(CCCC(=O)NCCCN3CCOCC3)C2=O)cc1	·	·	-3	·	·	·	·
Cc1ccc(C(=O)N2C3C=CC(C3)C2(C(F)(F)F)C(F)(F)F)cc1 (configuration not stated)	86*	-3	0	1	-5	-2	-12
Cc1ccc(NC(=O)/C=C/c2ccc([N+](=O)[O-])s2)c(C)c1	-47	1	0	0	-5	15	·
O=C(N[C@H](CO)c1ccccc1)[C@H]1O[C@@H](n2ccc(=O)[nH]c2=O)[C@H](O)[C@@H]1O	·	·	0	·	·	·	·
O=C(O)C1(Br)CC12c1ccccc1-c1ccccc12 (configuration not stated)	54*	·	-3	·	·	·	-7
O=C(NNC(=O)c1cccs1)c1ccco1	64*	1	2	1	-7	11	88*
COC(=O)c1nn(-c2ccc3c(c2)CCN3C(C)=O)cc1O	82*	-2	1	4	-6	27	81*
Cc1ccc2nc(NC(=O)c3ccco3)sc2c1	59*	-6	-3	1	-4	10	38
CC(O)C1C=CC=CC(=O)OC2CC3OC4C5OC5(C)CCC4(COC(=O)C4OC4(C)C(O)CO1)C2(C)C31CO1 (configuration not stated)	83*	·	-1	·	·	·	82*
O=C(NCCS(=O)(=O)NCc1ccccc1)c1ccc2c(c1)OCO2	-13	-1	-3	0	-2	-5	·
COc1ccc([C@H]2C[C@@H](O)[C@H](n3cc(C4CC4)nn3)CN2C(=O)c2cccs2)cc1	·	·	-1	·	·	·	·
O=C(O)c1cccc(COc2ccc3c(c2)CCC3)c1	82*	2	-1	0	0	3	88*
NC(CCc1ccccc1)c1csc(Nc2cnccn2)n1 (configuration not stated)	·	·	0	·	·	·	·
CCOC(=O)c1cnc(N)nc1-c1ccccc1	-20	·	-1	·	·	·	·
CCN1C(=O)N[C@@H](CCc2ccccc2)[C@H](C(C)=O)[C@H]1C	66*	-3	-3	0	-6	-1	-26
CC(=NNc1ccc2ccccc2n1)c1ccccc1O	67*	·	-4	·	·	·	47
O=C(OCC(F)(F)F)c1cccc(COc2ccc3ccccc3c2)c1	63*	10	-5	3	-8	-6	66*
CN(C)c1ccc(/C=C2\SC(N3CCCCC3)=NC2=O)cc1	57*	-15	0	0	-2	-14	42
CC1(C)CC(=O)C=C(c2ccc(-c3cccc4c3sc3ccccc34)cc2)C1=O	·	·	-3	·	·	·	·
C=C1C(=O)O[C@@H]2C[C@@H](C)[C@@H]3C=CC(=O)[C@@]3(C)[C@@H](O)[C@H]12	56*	7	0	-4	1	3	82*
O=C(Nc1ccccc1)Nc1nnc(-c2ccccc2)o1	-24	3	-1	1	-6	2	·
O=C(O)c1cccc(COc2ccc(CO)cc2Cl)c1	93*	2	-2	3	0	15	93*
O=C(O)CCn1cc(C=C2C(=O)NC(=S)NC2=O)c(-c2ccccc2)n1	74*	-2	-3	-1	1	6	0
CC(=O)NC(c1ccc(F)c(F)c1)c1nc(-c2cccc(C(C)C)c2)cs1 (configuration not stated)	·	·	1	·	·	·	·
COCCCN=C1NN=C(c2cc(C)n(Cc3ccco3)c2C)CS1	68*	3	-3	-1	0	60*	82*
SMILES	PrP UTR inh	RecA splice inh	FadD28 FP inh	UGM FP inh	Rv3671c protease	BJeLR lethal	PrP UTR cherry
CCOc1ccc2c(c1)C(C)=CC(C)(C)N2S(=O)(=O)c1ccc(C)cc1	66*	·	-1	·	·	27	87*
O=[N+]([O-])c1c(NCCCO)cc(N2CCCCCC2)c2nonc12	-17	8	0	0	-17	3	·
C=CCN1CC[C@]23c4c5ccc(O)c4OC2[C@H](O)CC[C@@]3(O)[C@H]1C5 (some centres not stated)	1	·	2	·	5	·	·
O=C(CN1C(=O)c2ccccc2S1(=O)=O)c1ccc(Cl)cc1Cl	79*	-1	-1	2	2	-8	82*
CCOC(=O)c1cnc2ccc(C)cc2c1N(C)Cc1ccccc1	·	13	-1	3	-5	6	·
Cc1nn(C(C)(C)C)c(C)c1/C=N/OC(=O)Nc1ccc(Cl)cc1	94*	2	-2	-2	5	-4	93*
Cc1nn(-c2ccccc2)c(C)c1/C=N/NC(=O)c1cc(-c2cccs2)[nH]n1	68*	9	-2	2	-27	39	78*
Cc1ccccc1C1N=C2Oc3ccccc3C=C2C(=O)N1 (configuration not stated)	·	·	-2	·	·	·	·
CC(=O)c1cccc(Nc2nc(-c3ccccc3)nc3ccccc23)c1	25	-3	0	3	-2	-3	·
C[C@]12CCC(=O)C[C@@H]1CC[C@@H]1[C@@H]2CC[C@]2(C)C=CC[C@@H]12	66*	4	-1	-2	10	-14	9
O=C1c2ccccc2C(=O)C1c1ccnc2ccccc12	58*	2	0	-1	-25	25	40
O=C(COC(=O)Cc1c[nH]c2ccccc12)Nc1cccc(Br)c1	·	·	3	·	·	·	·
O=c1cc(-c2ccccc2)oc2cc(O)ccc12	-47	·	-1	·	·	·	·
C=CCOC(=O)C1=C(C)OC(N)=C(C#N)C1c1ccoc1 (configuration not stated)	-21	·	1	-6	-10	16	·
Fc1ccc(-c2nnc(NC3=NCCCCC3)o2)cc1	78*	1	-3	·	-2	17	64*
O=C(NCc1ccccn1)c1ccc(Cn2c(=S)[nH]c3ccc(Br)cc3c2=O)cc1	71*	-2	-2	3	-7	0	-6
COc1cccc(N=Nc2c(N)[nH][nH]c2=O)c1	-49	0	-2	3	3	-10	·
CC(=O)NC(C)(c1ccccc1)c1nc(-c2ccc(F)c(Cl)c2)cs1 (configuration not stated)	·	·	-1	·	·	·	·
CC(=O)c1ccc(NC2=C(N3CCOCC3)C(=O)c3ccccc3C2=O)cc1	-9	7	1	4	-113	6	·

High-throughput results as filed in PubChem.
